Our source for the outcome and AC50 values is PubChem BioAssay (EPA / NIEHS).

Active and inactive are the calls of the source. Rule for the calls: active = hit-call score of the fitted dose curve at least 0.9, where 1 is the maximum; inactive = score below 0.9.

Details in all cases: mRNA level, 48 h; actives raise or lower the signal
Read-out in assay [1]: Glutamate-cysteine ligase catalytic (GCLC), GCLC (gene 2729)
Briefly: LTEA_HepaRG_GCLC: Life Technologies and Expression Analysis (LTEA) Assay for Glutamate-cysteine ligase catalytic (GCLC) using HepaRG (AID 2283498). In short, it runs like this:
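Oxidative-stress marker GCLC is measured as mRNA change in human HepaRG liver cells after 48 h chemical treatment in 0.5% DMSO, eight concentrations from 100 uM. Activity is fitted bidirectionally against vehicle.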

Read-out in assay [2]: growth arrest and DNA damage 45 (GADD45G), GADD45G (gene 10912)
Briefly: LTEA_HepaRG_GADD45G: Life Technologies and Expression Analysis (LTEA) Assay for growth arrest and DNA damage 45 (GADD45G) using HepaRG (AID 2283499). In short, it runs like this: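 Differentiated human HepaRG cells, 48 h post-plating, exposed 48 h in serum-free induction medium to 8 half-log concentrations (top 100 uM, 0.5% DMSO) in duplicate. GADD45G mRNA measured by Fluidigm TaqMan qRT-PCR, normalized to ACTB, GAPDH, POLR2A; bidirectional fit versus DMSO.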

Read-out in assay [3]: Glutamate-cysteine ligase regulatory (GCLM), GCLM (gene 2730)
Briefly: LTEA_HepaRG_GCLM: Life Technologies and Expression Analysis (LTEA) Assay for Glutamate-cysteine ligase regulatory (GCLM) using HepaRG (AID 2283500). In short, it runs like this:
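In this multiplexed HepaRG gene-expression assay, GCLM mRNA change after 48 h treatment (8 concentrations, max 100 uM) was scored against DMSO by bidirectional curve fitting.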

Read-out in assay [4]: Heat shock 70 kDa protein 1 (HSPA1A), gene 3303
Briefly: LTEA_HepaRG_HSPA1A: Life Technologies and Expression Analysis (LTEA) Assay for Heat shock 70 kDa protein 1 (HSPA1A) using HepaRG (AID 2283502). In short, it runs like this:
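An oxidative-stress marker readout: HepaRG cells treated 48 h in duplicate with an eight-point series (highest 100 uM) had HSPA1A mRNA quantified by TaqMan qRT-PCR. Activity was fitted in both directions using 0.5% DMSO as baseline.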

Read-out in assay [5]: Hypoxia-inducible factor 1-alpha (Homo sapiens) (UniProt Q16665)
Briefly: LTEA_HepaRG_HIF1A: Life Technologies and Expression Analysis (LTEA) Assay for Hypoxia-inducible factor 1 (HIF1A) Trancription factor using HepaRG (AID 2283503). In short, it runs like this: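 Gain- or loss-of-signal HIF1A mRNA changes are fitted against a DMSO baseline. HepaRG cultures receive eight concentrations, highest 100 uM, for 48 h in serum-free induction medium with 0.5% DMSO.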

Read-out in assay [6]: 3-Hydroxy-3-Methylglutaryl-CoA Synthase 2 (HMGCS2), HMGCS2 (gene 3158)
Briefly: LTEA_HepaRG_HMGCS2: Life Technologies and Expression Analysis (LTEA) Assay for 3-Hydroxy-3-Methylglutaryl-CoA Synthase 2 (HMGCS2) using HepaRG (AID 2283504). In short, it runs like this: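 Human HepaRG cells in serum-free induction medium were exposed in duplicate for 48 h to 8-point half-log series from 100 uM top in 0.5% DMSO. HMGCS2 mRNA measured by TaqMan qRT-PCR, normalised to ACTB, GAPDH, POLR2A; bidirectional fit versus DMSO.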

Read-out in assay [7]: HGF (gene 3082)
Briefly: LTEA_HepaRG_HGF: Life Technologies and Expression Analysis (LTEA) Assay for Hepatocyte Growth Facto (HGF) using HepaRG (AID 2283505). The gist of the method: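 Differentiated HepaRG cells in serum-free induction medium exposed 48 h in duplicate, 8 half-log concentrations from 100 uM in 0.5% DMSO. HGF mRNA by qRT-PCR, normalised to ACTB, GAPDH, POLR2A; bidirectional fitting.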

Read-out in assay [8]: Insulin Like Growth Factor 1 (IGF1), IGF1 (gene 3479)
Briefly: LTEA_HepaRG_IGF1: Life Technologies and Expression Analysis (LTEA) Assay for Insulin Like Growth Factor 1 (IGF1) using HepaRG (AID 2283506). In short, it runs like this: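 Endpoint: IGF1 mRNA change by qRT-PCR, housekeeping-normalized, fitted bidirectionally relative to 0.5% DMSO vehicle. Human HepaRG cells were treated 48 h in serum-free induction medium, eight half-log concentrations topping at 100 uM.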

Read-out in assay [9]: Intercellular Adhesion Molecule 1 (ICAM1), ICAM1 (gene 3383)
Briefly: LTEA_HepaRG_ICAM1: Life Technologies and Expression Analysis (LTEA) Assay for Intercellular Adhesion Molecule 1 (ICAM1) using HepaRG (AID 2283507). The gist of the method:
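Differentiated human HepaRG cells in serum-free induction medium exposed 48 h in duplicate to 8 half-log concentrations (top 100 uM, 0.5% DMSO). ICAM1 mRNA quantified by TaqMan qRT-PCR, normalized to ACTB, GAPDH and POLR2A; bidirectional fitting versus DMSO.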

Read-out in assay [10]: Insulin-like growth factor-binding protein 1 (IGFBP1), IGFBP1 (gene 3484)
Briefly: LTEA_HepaRG_IGFBP1: Life Technologies and Expression Analysis (LTEA) Assay for Insulin-like growth factor-binding protein 1 (IGFBP1) using HepaRG (AID 2283508). The gist of the method:
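HepaRG cells, plated 48 h then switched to serum-free induction medium, exposed in duplicate for 48 h to 8-point half-log series from 100 uM in 0.5% DMSO. mRNA measured by qRT-PCR, normalized to ACTB/GAPDH/POLR2A; bidirectional fit versus DMSO.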

Read-out in assay [11]: Interleukin 6 (IL6), IL6 (gene 3569)
Briefly: LTEA_HepaRG_IL6: Life Technologies and Expression Analysis (LTEA) Assay for Interleukin 6 (IL6) using HepaRG (AID 2283509). In short, it runs like this:
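Changes in IL6 mRNA, up or down relative to 0.5% DMSO controls, were derived from concentration-response curves in human HepaRG cells treated for 48 h at up to 100 uM, with ACTB, GAPDH and POLR2A as normalizers.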

Read-out in assay [12]: Potassium channel subfamily K member 1 (KCNK1), KCNK1 (gene 3775)
Briefly: LTEA_HepaRG_KCNK1: Life Technologies and Expression Analysis (LTEA) Assay for Potassium channel subfamily K member 1 (KCNK1) using HepaRG (AID 2283511). In short, it runs like this:
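Human HepaRG cultures receive test chemicals for 48 h in 0.5% DMSO, top concentration 100 uM with half-log dilutions. Induction or suppression of KCNK1 mRNA relative to DMSO is derived by bidirectional fitting of qRT-PCR data.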

Read-out in assay [13]: JUN Transcription Factor, JUN (gene 3725)
Briefly: LTEA_HepaRG_JUN: Life Technologies and Expression Analysis (LTEA) Assay for JUN Transcription Factor using HepaRG (AID 2283513). The gist of the method: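 Gene-expression endpoint: JUN mRNA (qRT-PCR, normalized to three reference genes) in HepaRG cultures treated 48 h with chemicals, duplicate wells, 100 uM maximum with half-log dilutions; bidirectional fitting relative to 0.5% DMSO.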

Read-out in assay [14]: Lipase C (LIPC), LIPC (gene 3990)
Briefly: LTEA_HepaRG_LIPC: Life Technologies and Expression Analysis (LTEA) Assay for Lipase C (LIPC) using HepaRG (AID 2283514). The gist of the method:
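In this multiplexed gene-expression screen, human HepaRG cultures received test chemicals for 48 h across eight concentrations with 100 uM highest, in duplicate. Values reflect LIPC mRNA induction or suppression versus DMSO vehicle, from normalized qRT-PCR.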

Read-out in assay [15]: Lipoprotein lipase (LPL), LPL (gene 4023)
Briefly: LTEA_HepaRG_LPL: Life Technologies and Expression Analysis (LTEA) Assay for Lipoprotein lipase (LPL) using HepaRG (AID 2283515). In short, it runs like this:
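Concentration-response testing used half-log steps from 100 uM in 0.5% DMSO on human HepaRG cells, 48 h, duplicate wells. Phenobarbital 1 mM served as induction control; LPL mRNA was normalized to ACTB, GAPDH, POLR2A.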

Read-out in assay [16]: MicroRNA 122 (MIR122), gene 406906
Briefly: LTEA_HepaRG_MIR122: Life Technologies and Expression Analysis (LTEA) Assay for MicroRNA 122 (MIR122) using HepaRG (AID 2283516). Note: the transcript read is the microRNA miR-122. In short, it runs like this: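 Changes in transcript abundance, up or down relative to 0.5% DMSO vehicle, were scored after 48 h chemical treatment of HepaRG cells (maximum 100 uM). Quantification used TaqMan qRT-PCR normalized to housekeeping genes.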

Read-out in assay [17]: matrix metalloproteinase-10 (MMP10), MMP10 (gene 4319)
Briefly: LTEA_HepaRG_MMP10: Life Technologies and Expression Analysis (LTEA) Assay for matrix metalloproteinase-10 (MMP10) using HepaRG (AID 2283517). In short, it runs like this:
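In differentiated HepaRG cultures kept in 0.5% DMSO, test chemicals act for 48 h over an eight-point range with a top dose of 100 uM. Expression is then quantified by TaqMan RT-PCR against ACTB, GAPDH and POLR2A.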

Read-out in assay [18]: Interleukin 6 Receptor (IL6R), IL6R (gene 3570)
Briefly: LTEA_HepaRG_IL6R: Life Technologies and Expression Analysis (LTEA) Assay for Interleukin 6 Receptor (IL6R) using HepaRG (AID 2283510). The gist of the method:
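In this HepaRG screen, test chemicals act on cells for 48 h at up to 100 uM (eight half-log points, duplicate wells). IL6R expression is quantified by qRT-PCR after normalization to ACTB, GAPDH and POLR2A, with DMSO as baseline.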

Read-out in assay [19]: Keratin 19 (KRT19), KRT19 (gene 3880)
Briefly: LTEA_HepaRG_KRT19: Life Technologies and Expression Analysis (LTEA) Assay for Keratin 19 (KRT19) using HepaRG (AID 2283512). The gist of the method:
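Differentiated HepaRG cells in serum-free induction medium, exposed 48 h in duplicate to 8 half-log concentrations up to 100 uM in 0.5% DMSO. KRT19 mRNA by qRT-PCR, normalized to ACTB, GAPDH, POLR2A; bidirectional fit vs DMSO.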

Sequence of Hypoxia-inducible factor 1-alpha (Homo sapiens) (Q16665 whole entry, looked up): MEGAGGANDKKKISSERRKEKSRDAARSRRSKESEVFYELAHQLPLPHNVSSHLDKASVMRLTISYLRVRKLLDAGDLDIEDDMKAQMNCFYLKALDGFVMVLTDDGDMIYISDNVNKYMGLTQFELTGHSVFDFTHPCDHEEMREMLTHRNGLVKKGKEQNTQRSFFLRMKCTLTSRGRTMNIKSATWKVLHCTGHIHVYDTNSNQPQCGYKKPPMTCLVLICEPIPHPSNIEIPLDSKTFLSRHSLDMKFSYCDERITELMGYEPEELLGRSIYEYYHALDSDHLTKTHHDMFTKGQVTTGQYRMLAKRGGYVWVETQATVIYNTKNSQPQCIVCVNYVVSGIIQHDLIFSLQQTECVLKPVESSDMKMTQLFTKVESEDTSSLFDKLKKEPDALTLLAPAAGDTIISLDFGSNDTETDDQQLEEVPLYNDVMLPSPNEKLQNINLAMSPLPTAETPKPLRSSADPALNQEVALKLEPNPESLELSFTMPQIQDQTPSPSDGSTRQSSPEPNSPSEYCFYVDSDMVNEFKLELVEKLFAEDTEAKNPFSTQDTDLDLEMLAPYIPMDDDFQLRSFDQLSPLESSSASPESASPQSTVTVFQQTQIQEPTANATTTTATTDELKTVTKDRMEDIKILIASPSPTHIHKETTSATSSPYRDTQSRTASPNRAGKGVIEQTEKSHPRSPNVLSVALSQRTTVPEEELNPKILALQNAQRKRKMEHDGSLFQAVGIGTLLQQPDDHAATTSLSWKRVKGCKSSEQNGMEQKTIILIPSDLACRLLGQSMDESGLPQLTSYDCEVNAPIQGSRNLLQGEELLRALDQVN

As for `c1ccc2c(c1)-c1cccc3c1c-2cc1ccccc13`, the call in [1], in assay [3], in assay [5], in [9], in [11] and in assay [12] was inactive. Also, the result in assay [13] and in assay [17] was inactive. The concentration at half-maximal activity (AC50) (as a rule, the midpoint of the concentration-response curve, whichever way the signal moves) was 14 µM (active) in assay [2]; 18.5 µM (active) in assay [4]; 16.1 µM (active) in assay [6]; 50 µM (active) in assay [7]; 16 µM (active) in [8]; 2.54 µM (active) in assay [10]. Also, the AC50 in assay [14] is 13.3 µM (active); in assay [15] it was 5.49 µM (active); in [16], 19.6 µM (active).
`O=S(=O)(O)c1ccc(N=Nc2c(O)ccc3cc(S(=O)(=O)O)ccc23)cc1`: the compound was classed as inactive in assay [1], in assay [2], in assay [3], in [4], in [5] and in assay [6]. Further, the result in [7], in [8], in [9], in assay [10], in assay [11] and in assay [12] was inactive. Moreover, the call in assay [13], in assay [14], in [15] and in [16] was inactive.
With `O=C(O)[C@H](O)[C@@H](O)C(=O)O`, the compound was classed as inactive in assay [1], in [2], in assay [3], in assay [4], in [6] and in assay [7]. In addition, the compound was called inactive in assay [8], in assay [9], in assay [10], in assay [11], in [12] and in assay [13]. The compound was called inactive in assay [14], in [15] and in [16].
`O=C(O)c1ccc2c(c1)nc(C(=O)NC1CCN(C3CC3)CC1)n2Cc1cc(-c2ccc(Cl)s2)on1`: the call in assay [1], in assay [2], in [3], in assay [4], in assay [5] and in assay [6] was inactive. Further, the compound was classed as inactive in [7], in assay [8], in assay [9], in assay [10], in assay [11] and in assay [18]. Moreover, the call in assay [12], in assay [13], in assay [14], in [15] and in [16] was inactive.
On to `CCc1cccc(CC)c1N`, for which the compound was classed as inactive in [1], in assay [2], in [3], in [4], in assay [5] and in assay [6]. The call in assay [7], in assay [8], in assay [9], in assay [10], in [11] and in [18] was inactive. In addition, the call in assay [12], in assay [13], in assay [14], in [15], in assay [16] and in assay [17] was inactive.
On to `CCCCCCCCCCCCCCO`, for which the compound was classed as inactive in [1], in assay [2], in assay [3], in assay [4], in [5] and in [6]. Also, the call in [7], in assay [8], in [9], in assay [10], in assay [11] and in [12] was inactive. Further, the compound was called inactive in [19], in assay [13], in assay [14], in assay [15], in assay [16] and in assay [17].
